In PubChem BioAssay (NCI):
About 79,000 compounds went through this panel and 15% of them were active in at least one assay; those are over-represented in the sample as a whole. Values without a mark were called inactive. The source made the active and inactive calls. No stated cut-off is given here; in the data, active means growth inhibition above about 70%; inactive means the rest.

Columns and labels:
[1] = NCI Yeast Anticancer Drug Screen. Data for the rad50 strain (AID 155);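 further: 0% = growth of vehicle-only cultures of the same strain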; conditions: S. cerevisiae rad50 strain growth inhibition; at 50.0 µM; stronger effect = higher value
In short: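 Cells are treated with compound, grown, and their growth is then scored against vehicle-only cultures of the same repair-deficient yeast strain.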

[2] = NCI Yeast Anticancer Drug Screen. Data for the mec2-1 strain (AID 157); conditions: S. cerevisiae mec2-1 strain, at 50.0 µM, stronger effect = higher value
In short: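 Cells of the genetically defined mec2-1 yeast strain are incubated with test compound. Inhibition of growth is calculated against vehicle-treated controls.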

[3] = NCI Yeast Anticancer Drug Screen. Data for the sgs1 mgt1 strain (AID 161);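 further: 0% = growth of cultures given vehicle only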; conditions: S. cerevisiae sgs1 mgt1 strain, at 50.0 µM, stronger effect = higher value
In short: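 Genetically altered yeast, compound exposure, growth inhibition relative to vehicle.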

[4] = NCI Yeast Anticancer Drug Screen. Data for the cln2 rad14 strain (AID 165);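 further: 0% = growth equal to vehicle treated cultures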; conditions: S. cerevisiae cln2 rad14 strain, at 50.0 µM, stronger effect = higher value
In short: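 The screen exposed genetically defined yeast (cln2 rad14) to test compounds and scored growth inhibition relative to vehicle-treated controls.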

[5] = NCI Yeast Anticancer Drug Screen. Data for the bub3 strain (AID 167); conditions: S. cerevisiae bub3 mutant strain, at 50.0 µM, stronger effect = higher value
In short: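 Part of a panel of yeast mutants defective in DNA damage repair or cell cycle regulation. Each strain is grown with compound, and inhibition is calculated relative to solvent-treated cultures.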

[6] = NCI Yeast Anticancer Drug Screen. Data for the mlh1 rad18 strain (AID 175); conditions: S. cerevisiae mlh1 rad18 strain growth inhibition; at 50.0 µM; stronger effect = higher value
In short: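 Compound-treated yeast growth, normalised to vehicle controls. Strain bears defined DNA repair mutations.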

Row | Structure (SMILES) | growth inhibition [1] | growth inhibition [2] | growth inhibition [3] | growth inhibition [4] | growth inhibition [5] | growth inhibition [6]
1 | NC(=O)C1C=CN(Cc2ccccc2)C=C1 | -5.2% | 7.45% | -0.65% | -12.8% | 23.4% | 7.3%
2 | CCOC(=O)C(NC(C)=O)C(=O)OCC | -3.4% | 10.2% | 3.5% | -12.6% | -7.15% | -16.4%
3 | COc1nc(NC2OC(CO)C(O)C(O)C2O)c(C(C)=O)c(=O)n1C (stereo unspecified) | 12.2% | 2.25% | 24.1% | 15.2% | -6.25% | 12.5%
4 | CCCCC(O)(c1ccccc1)c1ccccc1CN(C)C (stereo unspecified) | 1.7% | -3% | -0.65% | 6.15% | -2.05% | -4.8%
5 | Cc1[nH]n(C(N)=S)c(=O)c1N=Nc1c(Cl)cccc1Cl | 55.4% | 14.9% | 63.2% | -37.4% | 11.9% | 51%
6 | CCN(CC)CCOC(c1ccccc1)c1ccccc1 | 3.8% | -9.75% | -1.2% | -10.8% | -0.05% | -11.8%
7 | CC1NC(C)c2ccc3ccccc3c2O1 (stereo unspecified) | -4.85% | -12.7% | -25.1% | -9.35% | -11.2% | -6.15%
8 | Brc1nc2c3ccccc3ncn2c1Br | 45.2% | -3.05% | 21.3% | -4.25% | 1.7% | 23.3%
9 | N=C(N)c1ccc(NC(=O)c2ccc(C(=O)Nc3ccc(C(=N)N)cc3)c(N)c2)cc1 | 9.9% | 18.1% | -7.6% | -7.85% | -1.95% | -7.3%
10 | C/C(CC(=O)NC1=CC=C(NC(=O)C/C(C)=N\Nc2ccccc2)CC1)=N/Nc1ccccc1 | 8.65% | 12% | -18.8% | -9.35% | -0.1% | 13.7%
11 | O=C(O)COc1ccccc1F | -27.9% | 12.1% | -14.4% | -25.9% | 3% | -3.85%
12 | CCCCCCCCCCC1OCC(C)(C)CO1 | 10.3% | -12.2% | 17.4% | -7.5% | 1.65% | 11.4%
13 | O=C(OCCO)C1CC2CC1C1(C2)OCCO1 (stereo unspecified) | -2% | -13.2% | 13.9% | -12.1% | 42% | 0.5%
14 | O=[N+]([O-])c1cc(F)ccc1Sc1ccccc1 | 49.2% | 23.4% | 38.9% | 39.8% | 20.6% | 40.6%
15 | CC(Cl)C(O)C#N (stereo unspecified) | -25.1% | -3.35% | -10.8% | -8.2% | 1.6% | -16.2%
16 | O=C(OCc1ccccc1)c1ccccc1 | 18.9% | 3.05% | 10.8% | -13.3% | 28.1% | 51.9%
17 | CC1OC2CC(O)C1(O)C1=C2C(O)=C(C(N)=O)C(=N)C1=O (stereo unspecified) | 12.3% | -15.6% | 19.4% | 6.8% | 5.35% | -21.4%
18 | CCCCOCCOC(=O)c1ccccc1C(=O)OCCOCCCC | -5.75% | -42.4% | -49.4% | -49% | -23.1% | -25%
19 | CN(C)c1cc(N(C)C)c2cc(C#N)ccc2n1 | 15.4% | 3.05% | 17.2% | -5.45% | 0.9% | 5.75%
20 | CCOC(=O)c1c(C(=O)Nc2ccccc2)c(-c2ccccc2)n(NC(=O)c2cccc(Cl)c2)c1C | 18.1% | 10.3% | 3.9% | 7.2% | -4.85% | 21.5%
21 | COc1ccc(OC)c2c(Nc3ccc(S(=O)(=O)O)c4cc(S(=O)(=O)O)cc(S(=O)(=O)O)c34)cc(C)nc12 | 2.5% | -6.4% | 9.25% | 3.1% | 6.8% | 10.9%

Row | Structure (SMILES) | growth inhibition [1] | growth inhibition [2] | growth inhibition [3] | growth inhibition [4] | growth inhibition [5] | growth inhibition [6]
22 | CC(C)OC(CCC#N)c1ccccc1 (stereo unspecified) | -20.1% | -48.6% | -33.3% | -8.3% | -32.9% | -34.1%
23 | COc1cc(C=O)cc([N+](=O)[O-])c1O | -2.2% | -9.75% | -2.2% | 1.05% | -0.45% | -6.1%
24 | COc1cccc(-c2nc3ccccc3c(=O)[nH]2)c1OC | 33.2% | -16.6% | 10.1% | 18.1% | 16.5% | 19.9%
25 | O=C(NC(=O)c1cn(CCN(CCO)C(=O)NCCCCCCNC(=O)N(CCO)CCn2cc(C(=O)NC(=O)OCc3ccccc3)c(=O)[nH]c2=O)c(=O)[nH]c1=O)OCc1ccccc1 | -2.5% | 7.05% | -18.9% | -23.9% | 0.9% | -17.9%
26 | COc1ccc(C(C)=C2C=C(C(C)(C)C)C(=O)C(C(C)(C)C)=C2)cc1 | -26.6% | -16.2% | -17.4% | 34.2% | 1.35% | -17.4%
27 | CN(C)c1ccc(/C=C(\C#N)c2ccccc2Br)cc1 | 0.15% | -10.5% | 15.7% | -28.2% | 29.6% | 3.95%
28 | OC1c2ccccc2-c2ccc(Cl)cc21 (stereo unspecified) | 23.8% | 14.2% | -7.15% | -32.2% | 4.15% | 14.9%
29 | CCCCCOC(=S)S.[Ag] | -5.65% | -15.2% | -1.55% | 13.2% | -16.2% | -8.4%
30 | O=C1c2cccc3cccc(c23)C(=O)N1Cc1ccco1 | 41.4% | 36.2% | 45% | 44.5% | 40.2% | 24.7%
31 | CC(N)CCC(=O)O (stereo unspecified) | -16.1% | -27.4% | -15.7% | -27.2% | -32.1% | -31%
32 | O=C1/C(=C/c2ccccc2)SC(=S)N1C1c2ccccc2Oc2ccccc21 | 35.4% | 14.6% | 53.8% | 38.8% | 5.25% | 30.1%
33 | COc1cc(=O)cc2n(-c3cc(OC)c(O)c(OC)c3)c3ccccc3nc1-2 | 23.6% | 0.1% | 5.95% | 6% | -8.3% | 23.5%
34 | CCOC(=O)CNC(=O)CCC(=O)OC | -11% | -4.8% | 17.4% | -10.6% | 5.55% | -9.1%
35 | O=[N+]([O-])C1CCC(N=Nc2c(O)ccc3ccccc23)CC1 (stereo unspecified) | -9.95% | 3.6% | 4.65% | -27% | -50.6% | -0.6%
36 | S=C(Cc1ccccc1)Nc1ccccc1 | 12.1% | -18.5% | 14.1% | -22.9% | -25.4% | 3.3%
37 | Cc1nc(Nc2ccc(Cl)cc2)c2cnn(-c3ccccc3)c2n1 | 29.1% | -7.2% | -8% | -35.9% | 6.75% | 26.9%
38 | Cc1ccc(C)c(NC(=O)Oc2ccc(Cl)cc2Cc2ccccc2)c1 | 5.35% | -3.5% | 0.05% | 11.8% | 8.2% | 7.1%
39 | Cc1c(C)c(C)c(CCl)c(CCl)c1C | 36.1% | 16.9% | 31.9% | 10.4% | 8.3% | 24.6%
40 | CC(=O)Nc1cccc(Oc2ccc(Cl)cc2[N+](=O)[O-])c1 | 13% | -6.6% | -2.75% | -5.2% | 2.35% | 7.95%
41 | CC(c1ccc(O)cc1)c1cc2c(cc1OCCO)OCO2 (stereo unspecified) | 99.3% (active) | 99% (active) | 99.4% (active) | 99.3% (active) | 99.5% (active) | 99.1% (active)
